The values that follow come from PubChem BioAssay (NCATS).

A number with no mark means an inactive call. Results filed as inconclusive are left out. The source made the active and inactive calls. Unless noted, the call rests on the fitted dose curve.

For the first assay, the target named is Glucocorticoid receptor (Homo sapiens) (UniProt P04150). The experiment in a line: GR-GFP Redistribution (AID 450;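 active means compounds whose dose series gives a full or clear partial fitted curve of increased nuclear translocation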; further: potency means the concentration at half of the fitted maximal effect). The note with it: U2OS GR-GFP nuclear translocation, laser cytometry, 2 h.
Chain of Glucocorticoid receptor (Homo sapiens) (P04150 whole entry, looked up): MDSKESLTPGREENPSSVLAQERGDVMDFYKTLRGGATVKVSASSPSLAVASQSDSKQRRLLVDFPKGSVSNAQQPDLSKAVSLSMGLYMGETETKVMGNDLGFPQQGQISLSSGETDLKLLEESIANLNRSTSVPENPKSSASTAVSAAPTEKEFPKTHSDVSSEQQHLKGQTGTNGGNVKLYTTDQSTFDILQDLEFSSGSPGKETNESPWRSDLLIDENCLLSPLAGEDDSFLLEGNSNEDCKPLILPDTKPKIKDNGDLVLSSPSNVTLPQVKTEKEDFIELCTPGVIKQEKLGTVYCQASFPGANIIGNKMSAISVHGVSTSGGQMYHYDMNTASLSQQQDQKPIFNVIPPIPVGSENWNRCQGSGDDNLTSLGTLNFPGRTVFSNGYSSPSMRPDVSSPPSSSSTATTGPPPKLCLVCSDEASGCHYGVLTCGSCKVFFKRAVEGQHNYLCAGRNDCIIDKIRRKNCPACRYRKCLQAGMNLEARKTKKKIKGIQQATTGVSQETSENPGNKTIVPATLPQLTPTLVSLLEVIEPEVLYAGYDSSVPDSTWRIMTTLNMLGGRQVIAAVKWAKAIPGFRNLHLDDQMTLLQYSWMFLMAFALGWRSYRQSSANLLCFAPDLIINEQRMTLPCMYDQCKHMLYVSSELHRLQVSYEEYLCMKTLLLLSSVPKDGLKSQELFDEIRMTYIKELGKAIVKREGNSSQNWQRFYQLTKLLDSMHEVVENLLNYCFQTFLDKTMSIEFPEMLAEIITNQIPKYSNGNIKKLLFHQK
On to `CN1CC[C@@]2(c3cccc(O)c3)Cc3nc4ccccc4cc3C[C@H]2C1`, for which the Potency is greater than 46 µM.

As for `Oc1ccc2c3c1O[C@H]1c4c(c5ccccc5n4Cc4ccccc4)C[C@]4(O)[C@H](C2)N(CC2CC2)CC[C@@]314`, the Potency was greater than 46 µM.

With `CC(C)(O)[C@H]1O[C@@H]2CC[C@]3(C)[C@@]4(C)c5[nH]c6ccccc6c5C[C@@H]4CC[C@]3(O)C2=CC1=O`, the Potency is 6.76e-05 µM (active).

Regarding `CN(C(=O)Cc1ccc(Cl)c(Cl)c1)[C@H](CN1CCCC1)c1ccccc1`, the Potency was greater than 46 µM.

As for `CN1[C@@H]2CC[C@H]1CC(OC(c1ccc(F)cc1)c1ccc(F)cc1)C2` (stereo partly drawn), the Potency was greater than 46 µM.

The target is the same in another assay. The experiment in a line: GR-EFC Redistribution (AID 451). Further: potency means the concentration at half of the fitted maximal effect. The following applies: CHO-K1 GR-EFC translocation, beta-gal luminescence, 2 h. The method, boiled down: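 Translocation of GR-ED fusion to nuclear EA restores b-gal, read by luminescence after 1 h room-temperature detection. Engineered CHO-K1 biosensor cells, 1,000/well, exposed 2 h at 37 C to titrations up to 46 uM final.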
As to `CN1CC[C@@]2(c3cccc(O)c3)Cc3nc4ccccc4cc3C[C@H]2C1`, the Potency is greater than 46 µM.

Regarding `Oc1ccc2c3c1O[C@H]1c4[nH]c5ccccc5c4C[C@]4(O)[C@H](C2)N(CC2CC2)CC[C@@]314`, the Potency was greater than 46 µM.

In the case of `Oc1ccc2c3c1O[C@H]1c4c(c5ccccc5n4Cc4ccccc4)C[C@]4(O)[C@H](C2)N(CC2CC2)CC[C@@]314`, the Potency is greater than 46 µM.

As for `CC(C)(O)[C@H]1O[C@@H]2CC[C@]3(C)[C@@]4(C)c5[nH]c6ccccc6c5C[C@@H]4CC[C@]3(O)C2=CC1=O`, the Potency is greater than 46 µM.

As to `CN(C(=O)Cc1ccc(Cl)c(Cl)c1)[C@H](CN1CCCC1)c1ccccc1`, the Potency is greater than 46 µM.

Take `CCCCCCC[n+]1ccc(-c2cc[n+](CCCCCCC)cc2)cc1`: the Potency was greater than 46 µM.

As for `CN1[C@@H]2CC[C@H]1CC(OC(c1ccc(F)cc1)c1ccc(F)cc1)C2` (stereo partly drawn), the Potency was greater than 46 µM.

In the case of `C[C@H](N)Cc1c[nH]c2ccc(OCc3cccs3)cc12`, the Potency was greater than 46 µM.

The target in a further assay is Mitogen-activated protein kinase 10 (Mus musculus) (UniProt Q61831). The experiment in a line: JNK3 AlphaScreen Assay (AID 530; active means well fitted curve in either direction with a large enough effect, not every such curve was filed as active;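 further: kinase came from lysate of stimulated human HepG2 cells; signal reports phosphorylation of biotinylated GST-cJun 1-79 at Ser73 with 10 µM ATP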). The following applies: JNK3 lysate, c-Jun phosphorylation; series mostly up to 57.1 µM. In a few lines:
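qHTS titrations with 15 min compound pre-incubation before adding ATP (10 uM final). Read-out: AlphaScreen of Ser73-phosphorylated biotin-GST-cJun using HepG2 lysate JNK3 activated by IL-1β and TNFα.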
On the technique in general: Bead proximity is the source of the signal in Alpha formats.
On to `CN1CC[C@@]2(c3cccc(O)c3)Cc3nc4ccccc4cc3C[C@H]2C1`, for which the molecule was classed as inactive.

Regarding `Oc1ccc2c3c1O[C@H]1c4[nH]c5ccccc5c4C[C@]4(O)[C@H](C2)N(CC2CC2)CC[C@@]314`, the molecule was called inactive.

Take `Oc1ccc2c3c1O[C@H]1c4c(c5ccccc5n4Cc4ccccc4)C[C@]4(O)[C@H](C2)N(CC2CC2)CC[C@@]314`: the molecule was classed as inactive.

On to `CN(C(=O)Cc1ccc(Cl)c(Cl)c1)[C@H](CN1CCCC1)c1ccccc1`, for which the molecule was classed as inactive.

As for `C[C@H](N)Cc1c[nH]c2ccc(OCc3cccs3)cc12`, the result was inactive.
